According to the supplement of paper PMC6555819:

What was measured:
Assay in all cases: PBM binding z-score (relative to random genomic background probes); higher = stronger binding; sequences stand for … in GC…GCGATTGACAGCGTAGAATGAAGG
[1] = tested on: FXR:RXRa (NR concentration 270 nM, RXRa partner concentration 90 nM)
Summary of the method: (§1)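 Ligand-free nuclear receptor dimers were applied to custom Agilent 4×180K protein-binding microarrays whose double-stranded probes carried direct-repeat seeds, single-nucleotide variants, half-site ablations and random human genomic background sequences in 34-nt variable regions. Incubation lasted 1 h. Binding z-scores were computed against the random background probes from regression-normalized fluorescence.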

[2] = tested on: LXRa:RXRa (NR concentration 270 nM, RXRa partner concentration 90 nM)
Summary of the method: as §1

[3] = tested on: LXRa homodimer (NR concentration 270 nM)
Summary of the method: as §1

[4] = tested on: LXRb:RXRa (NR concentration 270 nM, RXRa partner concentration 90 nM)
Summary of the method: as §1

[5] = tested on: LXRb homodimer (NR concentration 270 nM)
Summary of the method: as §1

[6] = tested on: PPARa:RXRa (NR concentration 270 nM, RXRa partner concentration 90 nM)
Summary of the method: as §1

[7] = tested on: PPARg:RXRa (NR concentration 180 nM, RXRa partner concentration 90 nM)
Summary of the method: as §1

[8] = tested on: PPARg:RXRa 270nM:90nM, anti-RXR (NR concentration 270 nM, RXRa partner concentration 90 nM)
Summary of the method: as §1

[9] = tested on: PPARg:RXRa 30nM:10nM, anti-RXR (NR concentration 30 nM, RXRa partner concentration 10 nM)
Summary of the method: as §1

[10] = tested on: PPARg:RXRa 90nM:30nM, anti-RXR (NR concentration 90 nM, RXRa partner concentration 30 nM)
Summary of the method: as §1

[11] = tested on: PPARg:RXRa DBDmut IVT, anti-RXR (DBD mutation: RXRa K156A/R161A, NR concentration 270 nM, RXRa partner concentration 90 nM)
Summary of the method: as §1

[12] = tested on: PPARg:RXRa IVT, anti-PPARg (NR concentration 270 nM, RXRa partner concentration 90 nM)
Summary of the method: as §1

[13] = tested on: PPARg DBDmut:RXRa IVT, anti-PPARg (DBD mutation: PPARg1 K132A/R137A, NR concentration 270 nM, RXRa partner concentration 90 nM)
Summary of the method: as §1

[14] = tested on: PPARg DBDmut IVT, anti-PPARg (DBD mutation: PPARg1 K132A/R137A, NR concentration 270 nM)
Summary of the method: as §1

[15] = tested on: PPARg homodimer (NR concentration 180 nM)
Summary of the method: as §1

[16] = tested on: PXR:RXRa (NR concentration 270 nM, RXRa partner concentration 90 nM)
Summary of the method: as §1

[17] = tested on: PXR homodimer (NR concentration 270 nM)
Summary of the method: as §1

[18] = tested on: RARa:RXR (NR concentration 270 nM, RXRa partner concentration 90 nM)
Summary of the method: as §1

[19] = tested on: RARa homodimer (NR concentration 270 nM)
Summary of the method: as §1

[20] = tested on: RARb:RXRa (NR concentration 270 nM, RXRa partner concentration 90 nM)
Summary of the method: as §1

| Sequence | PBM binding z-score [1] | PBM binding z-score [2] | PBM binding z-score [3] | PBM binding z-score [4] | PBM binding z-score [5] | PBM binding z-score [6] | PBM binding z-score [7] | PBM binding z-score [8] | PBM binding z-score [9] | PBM binding z-score [10] | PBM binding z-score [11] | PBM binding z-score [12] | PBM binding z-score [13] | PBM binding z-score [14] | PBM binding z-score [15] | PBM binding z-score [16] | PBM binding z-score [17] | PBM binding z-score [18] | PBM binding z-score [19] | PBM binding z-score [20] |
| --- | --- | --- | --- | --- | --- | --- | --- | --- | --- | --- | --- | --- | --- | --- | --- | --- | --- | --- | --- | --- |
| ATATGTAGGTTAGCTGGGGTGATTCAGACTAGGC | 2.08 | 0.979 | 0.289 | 1.32 | 0.553 | 2.85 | 3.26 | 2.89 | 0.853 | 1.94 | 6.78 | 5.76 | 1.88 | 1.63 | 1 | 1.55 | 0.409 | 1.31 | 1.29 | 1.07 |
| CAAACTAGGTCAAAGGTCACAGTCGAGCCAACCA | 8.05 | 6.81 | 4.49 | 7.06 | 2.03 | 7.83 | 13.8 | 11.1 | 13.2 | 13.2 | 8.58 | 9.39 | 3.19 | 2.73 | 4.25 | 6.88 | 1.29 | 8.53 | 1.9 | 5.89 |
| TTACCAAGGTGAAGTTCGTTGATCCCTCTGTAGA | 1.07 | 1.09 | -0.342 | 0.617 | -0.644 | 1.98 | 1.16 | 2.35 | 0.877 | 2.05 | 2.04 | 2.68 | 0.229 | 0.131 | 0.308 | 1.23 | 0.329 | 0.86 | -0.298 | 1.75 |
| TAGCCCAGGTCATGGGCCAGTATACCACGCGAAC | 5.49 | 3.68 | 0.403 | 2.34 | -0.434 | 4.31 | 3.87 | 3.37 | 0.448 | 2.04 | 0.271 | 2.71 | 0.391 | -0.431 | 0.53 | 2.24 | -0.39 | 2.96 | 0.0198 | 3.78 |
| ATTGAAAGGTCGAAGGTGAGTATACCCACCCGAA | 4.77 | 3.47 | 0.632 | 2.97 | 0.961 | 4.74 | 5.11 | 5.53 | 2.82 | 5.09 | 0.108 | 2.82 | 1.09 | 0.602 | 2.51 | 3.15 | 0.394 | 4.57 | 0.818 | 3.83 |
| ATCCCTAGGTAAGACTCAGTTCAGTGAAGAACGC | 0.273 | 0.364 | 0.479 | 0.29 | 0.516 | -0.0282 | 0.0747 | -0.195 | -0.259 | -0.0563 | 0.0897 | -0.242 | -0.265 | 0.674 | 0.578 | 1.06 | 1.32 | 0.256 | 0.532 | 0.244 |
| CGAACGAGGGCATGAGTTGATATCAAATGCCGAT | 0.475 | 0.326 | -0.371 | 0.156 | -0.654 | 1.59 | 1.58 | 1.42 | 0.347 | 0.786 | 3.23 | 2.11 | 0.21 | -0.287 | 0.26 | 0.636 | -0.013 | 0.352 | -0.464 | 2.01 |
| CGTCCAAGGTCAAAGGTCCGTGAAGAGATGACGG | 7.36 | 5.64 | 0.823 | 4.24 | 0.921 | 5.73 | 6.71 | 6.69 | 4.16 | 5.81 | 3.4 | 4.24 | 0.753 | 0.764 | 2.99 | 4.61 | 1.12 | 5.96 | 0.563 | 5.32 |
| CGAACTAGGTCAAAACAGGACAGTGAAGGATGAT | 3.26 | 3.07 | 0.154 | 1.86 | 0.313 | 4.54 | 6.73 | 5.86 | 3.32 | 5.36 | 7.83 | 8.1 | 3.19 | 2.56 | 2.39 | 2.05 | -0.00978 | 2.02 | 0.444 | 3.33 |
| CCGAATGGGGCAAGGTTACCATAACGCACAGCCA | 0.248 | 0.895 | -0.0673 | 0.899 | -0.855 | 1.48 | 1.51 | 1.71 | 0.272 | 1.08 | 0.946 | 1.17 | -0.387 | -0.659 | 0.548 | 0.288 | -0.323 | 0.909 | -0.0739 | 1.75 |
| GCTGCTAGGTCAGGTCGGTCAGCTAACGGGTACG | 1.34 | 1.02 | 0.025 | 0.546 | -0.437 | 1.77 | 0.669 | 1.4 | -0.193 | 0.397 | 2.59 | 2.88 | -0.904 | -0.563 | 0.777 | 0.726 | -0.37 | 1.37 | -0.616 | 3.88 |
| TGAATGAGGTTACAAGATCAGGGAACGTTGCAAA | 1.8 | 1.28 | -0.302 | 1.34 | -0.31 | 3.09 | 2.14 | 2.54 | 1.05 | 1.65 | 1.92 | 3.07 | 0.903 | 1 | 0.112 | 0.754 | -0.231 | 1.68 | 0.0919 | 1.73 |
| TCATATAGGTAAAAAGTGAAAGTCGGTGTGGTAA | 1.13 | 1.01 | 0.0735 | 0.858 | -0.108 | 2.62 | 3.5 | 5.44 | 5.22 | 5.77 | 4.48 | 2.54 | 1 | 0.168 | 0.986 | 0.581 | 0.658 | 0.666 | 0.947 | 0.366 |
| ATTCAAAGTTCATCTAGGTAACGTAAGATATGCT | 6.71 | 6.24 | 6.17 | 3.99 | 2.84 | 4.52 | 4.18 | 4.51 | 1.84 | 3.39 | 0.894 | 2.97 | 2.38 | 1.91 | 2.88 | 4.96 | 7.34 | 3.44 | 1.89 | 4.93 |
